Measured values: PubChem BioAssay (NCI)
About 83,000 compounds went through this panel and 20% of them were active in at least one assay; those are over-represented in the sample as a whole.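 48-hour exposure, single concentration, 96-well plates; percent growth endpoint where 0 means no net growth. Active: below 10.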

How the values were obtained:
Test in all cases: NCI-60 one-dose screen, 48 h (100 = growth as untreated, 0 = no growth, -100 = all killed)
[1] = test system: DU-145 prostate; conditions: 10 µM unless noted
[2] = test system: K-562 leukemia; conditions: 10 µM unless noted
[3] = test system: MALME-3M melanoma; conditions: 10 µM unless noted
[4] = test system: MDA-MB-231 breast; conditions: 10 µM unless noted
[5] = test system: RXF 393 renal; conditions: 10 µM unless noted
[6] = test system: SF-268 CNS; conditions: 10 µM unless noted
[7] = test system: SF-295 CNS; conditions: 10 µM unless noted
[8] = test system: SF-539 CNS; conditions: 10 µM unless noted
[9] = test system: UACC-257 melanoma; conditions: 10 µM unless noted
[10] = test system: M14 melanoma; conditions: 10 µM unless noted
[11] = test system: HCT-15 colon; conditions: 10 µM unless noted
[12] = test system: HT29 colon; conditions: 10 µM unless noted
[13] = test system: SNB-75 CNS; conditions: 10 µM unless noted
[14] = test system: SNB-19 CNS; conditions: 10 µM unless noted
[15] = test system: U251 CNS; conditions: 10 µM unless noted
[16] = test system: PC-3 prostate; conditions: 10 µM unless noted
[17] = test system: SK-MEL-5 melanoma; conditions: 10 µM unless noted
[18] = test system: UACC-62 melanoma; conditions: 10 µM unless noted
[19] = test system: LOX IMVI melanoma; conditions: 10 µM
[20] = test system: SK-MEL-28 melanoma; conditions: 10 µM unless noted

Measured: growth

CC(C)c1ccc(C(=O)OCCCl)cc1
inactive: [1] 117% | [2] 103% | [3] 89.9% | [4] 105% | [5] 41.8% | [6] 112% | [7] 83.8% | [8] 104% | [9] 95.3% | [10] 93.6% | [11] 94% | [12] 109% | [13] 94% | [14] 91.1% | [15] 101% | [16] 106% | [17] 100% | [18] 110% | [19] 97.1% | [20] 92%

COC(CCCl)c1ccc(Cl)cc1 (stereo not given)
inactive: [1] 111% | [2] 89% | [3] 98.9% | [4] 119% | [5] 113% | [6] 110% | [7] 112% | [8] 101% | [9] 78% | [10] 101% | [11] 98.3% | [12] 93.6% | [13] 84.4% | [14] 110% | [15] 93.3% | [16] 108% | [17] 101% | [18] 107% | [19] 101% | [20] 106%

O=C1Nc2ccccc2/C1=C\c1ccccc1O
inactive: [1] 88.6% | [2] 73.1% | [3] 78% | [4] 83.6% | [5] 106% | [6] 89.7% | [7] 96.6% | [8] 88.7% | [9] 94% | [10] 85.6% | [11] 93.3% | [12] 116% | [13] 64.9% | [14] 101% | [15] 93.5% | [16] 96.8% | [17] 92.6% | [18] 80.5% | [19] 84.8% | [20] 97%

CC(=O)Nc1ccc(C(=O)c2ccc(S(=O)(=O)Nc3ccccc3)cc2)cc1
inactive: [1] 117% | [2] 112% | [3] 99.5% | [4] 88.1% | [5] 100% | [6] 104% | [7] 109% | [8] 94.7% | [9] 69.6% | [10] 91.8% | [11] 104% | [12] 96.7% | [13] 78.1% | [14] 80.3% | [15] 91.9% | [16] 87.2% | [17] 89.8% | [18] 83.1% | [19] 91.6% | [20] 114%

CC(=O)c1cccs1
inactive: [1] 109% | [2] 108% | [3] 115% | [4] 101% | [5] 96.6% | [6] 103% | [7] 97.3% | [8] 95.6% | [9] 96.3% | [10] 102% | [11] 99.5% | [12] 99.8% | [13] 96% | [14] 102% | [15] 101% | [16] 98.3% | [17] 110% | [18] 94.2% | [19] 93.1% | [20] 98.1%

Cc1cc2nc(C)c(C)nc2cc1C
inactive: [1] 115% | [2] 119% | [3] 109% | [4] 101% | [5] 109% | [6] 109% | [7] 89% | [8] 104% | [9] 97.8% | [10] 108% | [11] 107% | [12] 108% | [13] 99.4% | [14] 111% | [15] 98.3% | [16] 81.4% | [17] 95.3% | [18] 99.5% | [19] 97.2% | [20] 110%

CC1(C)CC(=O)C=C(N)C1
inactive: [1] 128% | [2] 146% | [3] 155% | [4] 104% | [5] 94.4% | [6] 110% | [7] 98.7% | [8] 127% | [9] 87.2% | [10] 102% | [11] 102% | [12] 96.1% | [13] 76.1% | [14] 105% | [15] 98.8% | [16] 93% | [17] 131% | [18] 98.5% | [19] 98.1% | [20] 104%

Cc1ccc(NC(=O)c2ccccc2Cl)cc1
inactive: [1] 112% | [2] 99.6% | [3] 123% | [4] 118% | [5] 108% | [6] 109% | [7] 108% | [8] 107% | [9] 131% | [10] 114% | [11] 95.3% | [12] 107% | [13] 95.3% | [14] 99% | [15] 118% | [16] 89.6% | [17] 107% | [18] 98.6% | [19] 101% | [20] 108%

CCNCC(C)(C)O
inactive: [1] 118% | [2] 111% | [3] 100% | [4] 94.9% | [5] 117% | [6] 119% | [7] 103% | [8] 102% | [9] 98.7% | [10] 95.5% | [11] 104% | [12] 109% | [13] 79.4% | [14] 102% | [15] 104% | [16] 91.5% | [17] 97.3% | [18] 102% | [19] 101% | [20] 101%

Nc1ncnc(Nc2ccc(C(F)(F)F)cc2)n1
inactive: [1] 107% | [2] 98.9% | [3] 105% | [4] 102% | [5] 113% | [6] 101% | [7] 101% | [8] 107% | [9] 95.5% | [10] 103% | [11] 103% | [12] 103% | [13] 87.5% | [14] 98.8% | [15] 94.2% | [16] 89.6% | [17] 99.6% | [18] 89.1% | [19] 100% | [20] 104%

COc1cc(C(=O)NC(=S)NCc2ccncc2)cc(OC)c1OC
inactive: [1] 103% | [2] 86.2% | [3] 104% | [4] 114% | [5] 95.8% | [6] 102% | [7] 96.5% | [8] 95.8% | [9] 103% | [10] 106% | [11] 95.5% | [12] 89.2% | [13] 92.5% | [14] 106% | [15] 98.7% | [16] 95.9% | [17] 90.3% | [18] 99.3% | [19] 97.7% | [20] 102%

O=C(Nc1ccccc1)c1ccco1
inactive: [1] 112% | [2] 93.7% | [3] 92.9% | [4] 112% | [5] 123% | [6] 117% | [7] 103% | [8] 102% | [9] 107% | [10] 97% | [11] 105% | [12] 100% | [13] 87% | [14] 107% | [15] 96.1% | [16] 100% | [17] 104% | [18] 104% | [19] 97.6% | [20] 105%

O=C(O)c1ccc(OCc2ccccc2)cc1
inactive: [1] 109% | [2] 108% | [3] 102% | [4] 92.7% | [5] 112% | [6] 106% | [7] 96.2% | [8] 97.5% | [9] 89.9% | [10] 103% | [11] 109% | [12] 100% | [13] 87.8% | [14] 95% | [15] 93.7% | [16] 90.4% | [17] 96.2% | [18] 95.6% | [19] 98.3% | [20] 101%

c1ccc(Nc2ccccn2)nc1
inactive: [1] 120% | [2] 90.5% | [3] 83.4% | [4] 97.1% | [5] 97.9% | [6] 102% | [7] 99.3% | [8] 94.6% | [9] 95.3% | [10] 99.9% | [11] 95.7% | [12] 100% | [13] 82.3% | [14] 97.5% | [15] 91.8% | [16] 95.9% | [17] 103% | [18] 94.1% | [19] 95.7% | [20] 118%

CC(=O)Nc1ccc(O)c(C)c1
inactive: [1] 109% | [2] 98.6% | [3] 98.8% | [4] 96.9% | [5] 116% | [6] 100% | [7] 105% | [8] 100% | [9] 87.8% | [10] 100% | [11] 118% | [12] 98.4% | [13] 95.4% | [14] 104% | [15] 92.5% | [16] 87% | [17] 100% | [18] 104% | [19] 95.4% | [20] 103%

CCC(=O)Oc1c(C)cc(O)c2ccccc12
inactive: [1] 107% | [2] 73.4% | [3] 113% | [4] 88.6% | [5] 92.4% | [6] 90.9% | [7] 83.4% | [8] 91.6% | [9] 94.4% | [10] 95.2% | [11] 91.1% | [12] 106% | [13] 86.4% | [14] 108% | [15] 87.7% | [16] 59% | [17] 82% | [18] 67.3% | [19] 75% | [20] 119%

CC(=O)c1cccc(NS(=O)(=O)c2ccc(C)cc2)c1
inactive: [1] 95.1% | [2] 27.4% | [3] 96.9% | [4] 83.7% | [5] 96.3% | [6] 89.3% | [7] 87.6% | [8] 74.6% | [9] 86.6% | [10] 60.6% | [11] 43.2% | [12] 30.2% | [13] 61.9% | [14] 90% | [15] 61.2% | [16] 78.9% | [17] 60.2% | [18] 84.4% | [19] 66.5% | [20] 78.5%

CCOC(=O)C1(N)CCCCC1
inactive: [1] 112% | [2] 116% | [3] 100% | [4] 102% | [5] 121% | [6] 102% | [7] 95.4% | [8] 96.9% | [9] 107% | [10] 93.8% | [11] 112% | [12] 104% | [13] 91.8% | [14] 96.5% | [15] 99.1% | [16] 96.6% | [17] 106% | [18] 105% | [19] 102% | [20] 165%

O=C(O)c1cccc(-n2ncc(Cl)c(Cl)c2=O)c1
inactive: [1] 114% | [2] 109% | [3] 106% | [4] 103% | [5] 118% | [6] 108% | [7] 102% | [8] 101% | [9] 89.2% | [10] 101% | [11] 98.5% | [12] 113% | [13] 81.1% | [14] 102% | [15] 101% | [16] 88.7% | [17] 98% | [18] 97.2% | [19] 92.2% | [20] 102%

N#CCCN1C(=O)CCC1C(=O)O (stereo not given)
inactive: [1] 114% | [2] 96.8% | [3] 114% | [4] 129% | [5] 115% | [6] 97.3% | [7] 101% | [8] 104% | [9] 93.4% | [10] 104% | [11] 97.8% | [12] 89.8% | [13] 103% | [14] 101% | [15] 101% | [16] 90.9% | [17] 110% | [18] 105% | [19] 120% | [20] 124%

Cn1/c(=N\N=C\c2ccccc2OCCO)sc2ccccc21
inactive: [1] 109% | [2] 76.7% | [3] 80.2% | [4] 72.1% | [5] 102% | [6] 94.1% | [7] 94% | [8] 92.9% | [9] 121% | [10] 103% | [11] 82.4% | [12] 109% | [13] 115% | [14] 96.7% | [15] 100% | [16] 76.5% | [17] 88% | [18] 90% | [19] 100% | [20] 124%
